This note sets out measurements from PubChem BioAssay (NCATS).

Values joined by “and” are separate entries in the source; they are usually repeats but may differ in a detail not shown here. Equal values may be shown once. Records with an inconclusive call do not appear. Unmarked numbers belong to inactive results. The call rests on the fitted dose curve; in most records, active means well fitted activation curve with a large enough effect; inconclusive means small, poorly fitted or top-dose-only effect; inactive means no such curve, though single readings can be large or run the other way. Positions of bridges follow the written chain, without caps; N, C: chain ends. Non-standard residues stand in square brackets, D forms with d. Residues, ends and D or L forms follow the SMILES beside them. hArg = N=C(N)NCCCC[C@H](N)C(=O)O; Mpa = O=C(O)CCS

This assay deals with Cellular tumor antigen p53 (Homo sapiens) (UniProt P04637). Nature of the assay: Primary qHTS for small molecule compounds that upregulate eGFP-tagged delta133p53alpha (in N-terminal) cells. (AID 2060322).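 Further: series mostly up to about 56 µM; 0% = DMSO vehicle and 100% = reference activator; nearly all actives have a fitted effect of over 75% in size.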 To be noted: NCI-H358 eGFP-delta133p53alpha fluorescence, 24 h; activation: stronger effect = higher value. An outline of the steps: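 NCI-H358 cells pre-induced 24 h with 10 ng/ml doxycycline for eGFP-delta133p53alpha, plated dox-free and exposed 24 h at 37C to titrated compounds. Fixed, Hoechst-stained; gated GFP peak intensity by laser scanning cytometry, normalized to DMSO (0%) and 57.5 uM 5-azacytidine (100%).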
Chain of Cellular tumor antigen p53 (Homo sapiens) (P04637 whole entry, looked up): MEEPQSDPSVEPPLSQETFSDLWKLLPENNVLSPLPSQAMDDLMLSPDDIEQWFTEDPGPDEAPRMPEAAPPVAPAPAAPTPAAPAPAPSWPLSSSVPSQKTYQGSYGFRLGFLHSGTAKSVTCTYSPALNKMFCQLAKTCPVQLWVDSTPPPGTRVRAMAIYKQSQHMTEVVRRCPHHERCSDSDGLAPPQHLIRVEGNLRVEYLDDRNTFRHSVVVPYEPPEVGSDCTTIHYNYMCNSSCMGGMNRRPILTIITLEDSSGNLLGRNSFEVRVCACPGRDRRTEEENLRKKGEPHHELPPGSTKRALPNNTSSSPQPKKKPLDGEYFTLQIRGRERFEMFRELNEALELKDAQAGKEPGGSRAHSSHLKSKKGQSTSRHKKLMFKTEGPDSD
For orientation: Quantitative high-throughput screening tests each substance at several concentrations.
Regarding `CNc1c2c(nn1C)CCCC2`, the activation was -18.4%.

Turning to `CNC1[C@H](O)C(O[C@@H]2C(O)C(O[C@H]3O[C@H]([C@@H](C)NC)CC[C@H]3N)[C@@H](N)C[C@H]2N)OC[C@]1(C)O` (stereo not given in full), the activation is -1.3%.

On to `CO[C@H]1C=CC=C(C)C(=O)NC2=CC(=O)C(NCCN(C)C)=C(C[C@@H](C)C[C@H](OC)[C@@H](O)[C@@H](C)C=C(C)[C@@H]1OC(N)=O)C2=O`, for which the activation is 14.6%.

As to `Cc1c(C(=O)O)c(O)cc2c1C(=O)c1c(O)c([C@@H]3O[C@H](CO)[C@@H](O)[C@H](O)[C@H]3O)c(O)c(O)c1C2=O`, the activation is -4.18%.

Take `CCN(CC)S(=O)(=O)c1ccc(C(=O)O)cc1`: the activation is -11.7%.

On to `COc1cc(C(=O)N2CCCCCCC2)cc(OC)c1OC`, for which the activation is -6.21%.

For `N#CC(=C(N)Sc1ccc(N)cc1)c1ccccc1C(F)(F)F`, the activation was 19.5%.

In the case of `CCN[C@@H]1C[C@H](N)[C@@H](OC2OC(CN)=CCC2N)[C@H](O)[C@H]1O[C@H]1OC[C@](C)(O)[C@H](NC)[C@H]1O` (stereo not given in full), the activation was 1.67%.

As for `O=C(Oc1ccccc1C(=O)O)c1ccccc1O`, the activation was -5.02%.

Consider `Cc1cc(NS(=O)(=O)c2ccc(N)cc2)no1`, for which the activation was -13.4% and 7.02%.

Turning to `CC(CC(C#N)(c1ccccc1)C(C)C)N(C)C` (stereo not given), the activation is -0.837%.

In the case of `NC(=O)[C@@H]1CSSCCC(=O)N[C@@H](CCCCN=C(N)N)C(=O)NCC(=O)N[C@@H](CC(=O)O)C(=O)N[C@@H](Cc2c[nH]c3ccccc23)C(=O)N2CCC[C@H]2C(=O)N1` ([Mpa][hArg]GDWPC-NH2; disulfide 1-7), the activation was 2.82%.

Take `Cc1[nH]cnc1-c1ccc(Cl)cc1`: the activation was 15.3%.

With `CN(C/C=C/C#CC(C)(C)C)Cc1cccc2ccccc12`, the activation is -0.565%.

Take `O=C(NCc1ccccc1)[C@H](Cc1ccccc1)NC(=O)[C@@H]1O[C@@H]1C(=O)NCCc1ccc(O)cc1`: the activation is 16.6%.

For `COc1cc(C)c(Cc2cnc(N)nc2N)cc1OC`, the activation was -6.69%.

Consider `NC(=Nc1ccccc1)Nc1ccccc1`, for which the activation is 7.53%.

Regarding `CC(=O)OC[C@H]1O[C@@](COC(C)=O)(O[C@H]2O[C@H](COC(C)=O)[C@@H](OC(C)=O)[C@H](OC(C)=O)[C@H]2OC(C)=O)[C@@H](OC(C)=O)[C@@H]1OC(C)=O`, the activation is 10.7%.

On to `Cc1cccc(C)c1NC(=O)CN1CCCC1`, for which the activation was 10%.

Regarding `C/C(=C(/OCCOc1ccc(Cl)cc1)c1ccc(Cl)cc1Cl)n1ccnc1`, the activation is 7.53%.

With `O=C(OCC1(COC(=O)c2cccnc2)CCCC(COC(=O)c2cccnc2)(COC(=O)c2cccnc2)C1O)c1cccnc1`, the activation was -11.7%.

With `C[N+](C)(C)CC(O)CC(=O)[O-]` (stereo not given), the activation was 7.53%.

In the case of `Clc1ccc2c(c1)Nc1ccccc1S2`, the activation was 20.9%.

Regarding `CCOc1ccccc1O[C@H](c1ccccc1)[C@H]1CNCCO1`, the activation is -13%.

Regarding `O=C(CCOCCOCCOCCOCCC(=O)Nc1c(I)cc(I)c(C(=O)O)c1I)Nc1c(I)cc(I)c(C(=O)O)c1I`, the activation is -9.21%.

Turning to `COc1cc2nc(N3CCN(C(=O)C4CCCO4)CC3)nc(N)c2cc1OC` (stereo not given), the activation was 1.69% and 38.8%.

In the case of `C[C@]12CC[C@H](O)CC1=CC[C@@H]1[C@H]2CC[C@]2(C)C(c3cccnc3)=CC[C@H]12`, the activation was -11.6%.

For the molecule `CN1CCCC(n2nc(Cc3ccc(Cl)cc3)c3ccccc3c2=O)CC1` (stereo not given), the activation is 10.9% and 17.6%.

With `CCOC(=O)N1CCN([N+]([O-])=NOc2cc(ON=[N+]([O-])N3CCN(C(=O)OCC)CC3)c([N+](=O)[O-])cc2[N+](=O)[O-])CC1`, the activation was 5.87%.

With `CC(O)CN(CCN(CC(C)O)CC(C)O)CC(C)O` (stereo not given), the activation was 22%.

With `C[C@@H]1O[C@@H](OC[C@H]2O[C@@H](Oc3c(-c4ccc(O)c(O)c4)oc4cc(O)cc(O)c4c3=O)[C@H](O)[C@@H](O)[C@@H]2O)[C@H](O)[C@H](O)[C@H]1O`, the activation was -29.9%.

Regarding `CC(C)=C(C#N)C(=O)N1CCCN(c2cc(NCCC(=O)O)nc(-c3ccccn3)n2)CC1`, the activation was 3.35%.

As to `O=S(=O)(N=Cc1c(O)ccc2ccccc12)c1cccs1`, the activation is 11.3%.

Regarding `Oc1cccc(O)c1`, the activation was -16.4%.

On to `Nc1c2c(nc3c1CCC3)CCCC2`, for which the activation is -11.7%.

On to `CC(C)(C)[C@H](NC(=O)c1ccc(N)c(Cl)c1)C(=O)N1CCC[C@@H]1C(=O)N[C@H](C#N)CC(=O)O`, for which the activation is -1.07%.

`CC(=O)NS(=O)(=O)c1ccc(N)cc1`: the activation was -1.67%.

On to `[O-][n+]1cccc(CO)c1`, for which the activation was 20.1%.

With `Cc1cc(O)c(C)c(C)c1O`, the activation is 17.5%.

With `O=C(CS(=O)Cc1ccco1)NCC=CCOc1cc(CN2CCCCC2)ccn1` (stereo not given), the activation is 38.6%.
